tim23-1 inh: growth inhibitors of tim23-1 mutant yeast, primary screen, luminescence, uHTS | S. cerevisiae tim23-1 growth, BacTiter-Glo luminescence, 24 h | inhibition, % at 20 µM | 330,000 tested, 1.3% active | AID 463212, 2010;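 active = growth inhibition of the mutant yeast at or above 50%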;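 note: temperature-sensitive mutant grown at 25 °C; plate controls were DMSO-treated mutant yeast for no effect and medium wells lacking yeast for full effect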
PfHsp90 yeast 2: growth inhibition of PfHsp90-expressing yeast, primary screen, antimalarial PfHsp90 inhibitor project, S. cerevisiae, BacTiter-Glo luminescence, single point, set 2; AID 504621, 2011; BacTiter-Glo ATP, 48 h; yeast lacking PDR1 and PDR3 efflux regulators; inhibition, % at 9.4 µM; 310,000 tested, 0.32% active;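 active = every replicate shows inhibition above about 80%, whatever the replicate mean, limit read from the data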;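 note: 0% = DMSO neutral controls and 100% = 20 µM radicicol positive controls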
TIM10 inh: growth inhibitors of isogenic TIM10 control yeast, primary screen, counter-screen for tim10-1 yeast inhibitor project, luminescence, uHTS; S. cerevisiae TIM10 strain growth, BacTiter-Glo luminescence, 24 h; inhibition, % at 10 µM; 330,000 tested, 1.4% active;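 active = inhibition of 40% or more at the single tested concentration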;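 note: wild-type TIM10 isogenic control strain grown at permissive 25 °C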
tim10-1 inh: growth inhibitors of tim10-1 mutant yeast, primary screen, luminescence, uHTS; S. cerevisiae tim10-1 ts strain growth, BacTiter-Glo, 24 h; inhibition, % at 20 µM; 330,000 tested, 2.2% active; AID 463190, 2010;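 active = inhibition of at least 40%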;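 note: mutant grown at 25 °C; 0% = DMSO wells with yeast and 100% = wells holding no yeast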
NALP3 yeast inh: NALP3 inflammasome inhibitors in reconstituted yeast, primary screen, luminescence, uHTS. Yeast reconstituted NLRP3/ASC/caspase-1, beta-gal luminescence, 24 h. 330,000 tested, 0.39% active. inhibition, % at 10 µM;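 active = inhibition of 50% or more; inactive = inhibition below 50%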;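 note: plate controls were induced DMSO wells for no effect and uninduced yeast grown without galactose for full effect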
tim10 confirm: growth inhibitors of wild-type TIM10 yeast, confirmation, counter-screen for tim10-1 synthetic lethality project, single concentration, luminescence, S. cerevisiae | shares compounds with TIM10 inh | S. cerevisiae tim10 strain growth, BacTiter-Glo luminescence, 24 h | inhibition, % at 10 µM | AID 463215, 2010 | 4,600 tested, 63% active;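 active = inhibition of yeast growth at or above a set limit in either of two replicates at 10 µM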;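 note: this counterscreen used the strain with wild-type TIM10; 0% = yeast with DMSO and 100% = medium wells lacking yeast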
Active calls of the source: *; · = no result given. A selection: hits, their analogues and other compounds. The true share with any hit is near 3.7%.

SMILES	tim23-1 inh	PfHsp90 yeast 2	TIM10 inh	tim10-1 inh	NALP3 yeast inh	tim10 confirm
COc1ccc(-c2cc(C(=O)N3CCN(c4ccccc4OC)CC3)no2)cc1OC	22	-25	23	15	7	·
COC(=O)c1ccc(C(=O)N(Cc2ccccc2)c2ccccc2)cc1	16	-15	46*	15	22	-7
O=[N+]([O-])/C=C/c1cn(Cc2ccccc2)c2ccccc12	44	93*	46*	35	-2	56*
Cc1ccc(NC(=O)C2CCN(C(=O)OC(C)(C)C)CC2)cc1S(=O)(=O)N1CCCCC1	2	-3	56*	4	11	4
O=[N+]([O-])c1cccc(-c2ccc(/C=N/NC(=S)Nc3ccccc3)o2)c1	6	-36	47*	24	32	48*
O=C(O)c1ccc(-c2nc(-c3ccccc3)c(-c3cccs3)[nH]2)cc1	20	0	20	9	-40	·
O=C(Nc1ccc2c(c1)nc1n2CCSC1)c1ccccc1	40	-1	66*	39	48	67*
COc1ccc(-c2cc(C(=O)N3CCN(c4ccccc4)CC3)no2)cc1OC	-4	·	42*	23	7	20
CC(C)CC1Nc2ncnc(N3CCOCC3)c2N(Cc2ccc(Br)cc2)C1=O (stereo not drawn)	15	2	13	15	7	·
CC(=O)c1cc2c(cc1NC(=O)CCc1c(C)nc3ncnn3c1C)OCO2	12	-6	8	0	14	·
Cc1sc2ncnc(SCC(=O)NC(=O)NCc3ccco3)c2c1C	-24	-5	50*	-8	19	0
CC(C)(C)c1ccc(C(=O)NC(=S)NCc2cccnc2)cc1	45	9	41*	38	20	30*
COc1ccccc1C(=O)NC(CCSC)C(=O)NCc1ccncc1 (stereo not drawn)	6	27	3	-22	14	·
CC1Cc2ccccc2N1C1=NS(=O)(=O)c2ccccc21 (stereo not drawn)	31	1	42*	28	0	10
O=C(c1cnn2c1NC(c1ccc(Br)cc1)CC2C(F)(F)F)N1CCN(C23CC4CC(CC(C4)C2)C3)CC1 (stereo not drawn)	41	·	42*	35	5	14
CSc1ccc(/C=N/NC(=O)CN2CCN(Cc3ccc(Cl)cc3)CC2)cc1	18	-2	41*	31	22	7
Nc1nc(SCC(=O)C23CC4CC(CC(C4)C2)C3)n[nH]1	10	5	6	12	-12	·
Cn1c(N)c(-c2nc3cccnc3n2C)sc1=S	-24	-10	-13	-2	26	·
COc1ccc(Cl)cc1NC(=O)CSc1nnc(CNC(=O)c2cccs2)o1	19	-5	-7	23	9	·
COc1cc(/C=C/c2cc[n+](C)cc2)ccc1OCC(=O)Nc1ccc(Cl)c(Cl)c1	22	-2	42*	4	3	16
CCCC(=O)Nc1ccc(NC(=O)c2cccs2)cn1	19	-11	40*	-15	-3	-1
Cc1ccc(NC(=O)c2ccc3c(c2)OCO3)cc1Cl	48	-4	42*	-27	39	34*
O=C(NCc1ccccc1F)c1cccs1	0	1	-29	8	16	·
O=C(C[C@@H]1C/C=C\CCC(=O)OC[C@@H]2CCCN2C1=O)N[C@@H](CO)Cc1ccccc1	-11	6	0	-6	8	·
COc1ccc(CN2CCNC(=O)C2CC(=O)NC2CCOCC2)c(F)c1 (stereo not drawn)	10	20	2	2	12	·
SMILES	tim23-1 inh	PfHsp90 yeast 2	TIM10 inh	tim10-1 inh	NALP3 yeast inh	tim10 confirm
CN1CCN(NC(=S)NC2CCCCC2)CC1	14	-4	8	16	-6	·
Cc1ccc(NC(=S)NCCC(c2ccccc2)c2ccccc2)c(C)c1	20	-44	49*	20	16	33*
CC(C)(C)NC(=O)CN(CCN1CCOCC1)C(=O)CNS(=O)(=O)c1ccc(Cl)cc1	8	-7	10	-21	18	·
Nc1c(C(=O)Nc2ccc(F)cc2)sc2nc(-c3ccco3)ccc12	46	1	49*	31	20	48*
Cc1ccsc1/C=N\NC(=O)c1ccc2c(c1)OCO2	35	·	43*	0	6	28
Cn1c(=O)c2c(SCC(=O)NCCc3ccccc3)nc(C3CC3)nc2n(C)c1=O	12	·	3	5	3	·
Oc1nc(Nc2cccc(Cl)c2)sc1/C=C1\C=Nc2ccccc21	35	-25	44*	18	35	-16
CCOC(=O)Nc1cccc(OCC(=O)Nc2ccc3c(c2)CCC3)c1	29	·	49*	-25	32	3
CC(=O)Nc1cccc(Oc2nc(-c3ccccn3)nc3ccccc23)c1	28	-12	45*	36	5	33*
Cc1cccc(OCc2n[nH]c(=S)n2C2CCCCC2)c1	18	-40	5	-31	42	·
O=C(c1cc(-c2cccs2)on1)N1CCN(C(c2ccccc2)c2ccccc2)CC1	31	-9	50*	30	-4	31*
Cc1ccc(S(=O)(=O)CNC(=O)c2ccccc2)cc1	4	-17	3	9	7	·
C/C(=N\NC(=O)c1cccc(Cl)c1)C1C(=O)c2ccccc2C1=O	33	16	10	-26	36	·
CCOC(=O)N1CCN(C(=O)Nc2ccc3nc(C)sc3c2)CC1	-4	-8	6	-3	-6	·
CCN(CC)S(=O)(=O)c1ccc(N/N=C(\C)c2ccc(OC)cc2O)nc1	45	-11	42*	30	13	40*
COc1ccc(N2CCN(C(=O)c3cn(C4CCCC4)c(=O)c4c3c3ccccc3n4C)CC2)cc1	-2	8	31	20	12	·
Cc1nn(-c2ccccc2)c(Cl)c1C(=O)N(C)CC(=O)Nc1cccc(F)c1	31	5	9	31	9	·
CCOC(=O)CN1C=C(c2ccc3ccccc3n2)C(C[N+](=O)[O-])c2ccccc21 (stereo not drawn)	30	-20	57*	28	21	62*
CCOC(=O)C1CCN(C2=NC(=O)/C(=C/c3ccc(OC)c(OC)c3)S2)CC1	20	-3	10	31	1	·
CCOC(=O)CN1N=C(/C=C/c2ccc(OC)cc2)CCC1=O	-12	-25	-1	-12	25	·
CC(OC(=O)c1ccc([N+](=O)[O-])s1)C(=O)Nc1ncc(Cl)cc1Cl (stereo not drawn)	23	-3	44*	24	4	2
CC1(c2ccc(OC(F)F)cc2)NC(=O)N(CC(=O)Nc2ccc(OC(F)F)cc2)C1=O (stereo not drawn)	4	-6	10	-9	1	·
CN1c2ccccc2C(C)(C)[C@]12C=Cc1cc(O)ccc1O2	42	-24	45*	36	28	35*
Nc1c(N=O)c(=O)[nH]c(=O)n1-c1ccccc1	5	18	12	10	15	·
COc1ccc(C(=O)Nc2ccccc2C(=O)NCc2cccnc2)cc1OC	4	-2	8	-1	10	·
CCOc1ccc(-c2nc3n(c(=O)c2C#N)CCS3)cc1	-15	3	22	31	-8	·

Source: PubChem (several laboratories)
